Laboratory results published in PubChem BioAssay (NCI).
This is part of a sample that, as a whole, favours compounds with a hit. Of some 83,000 tested, about 20% had one in any assay.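 Results are percent growth after 48 hours of single-concentration exposure. 100 means growth as in untreated cells, lower positive values show inhibition; negative values down to -100 show cell death.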 The source made the active and inactive calls. Rule for the calls: active = growth percent below 10; inactive = the rest.

Tests used:
Assay in all cases: NCI-60 one-dose screen, 48 h (100 = growth as untreated, 0 = no growth, -100 = all killed)
Settings in all cases: 10 µM unless noted
SR leukemia = system: SR leukemia
RPMI-8226 leukemia = system: RPMI-8226 leukemia
OVCAR-8 ovarian = system: OVCAR-8 ovarian
OVCAR-5 ovarian = system: OVCAR-5 ovarian
OVCAR-4 ovarian = system: OVCAR-4 ovarian
SK-OV-3 ovarian = system: SK-OV-3 ovarian
IGROV1 ovarian = system: IGROV1 ovarian
OVCAR-3 ovarian = system: OVCAR-3 ovarian
HS 578T breast = system: HS 578T breast
NCI/ADR-RES ovarian = system: NCI/ADR-RES ovarian
T-47D breast = system: T-47D breast
BT-549 breast = system: BT-549 breast
MDA-MB-435 melanoma = system: MDA-MB-435 melanoma
SW-620 colon = system: SW-620 colon
MCF7 breast = system: MCF7 breast
HCT-116 colon = system: HCT-116 colon
KM12 colon = system: KM12 colon
HCC-2998 colon = system: HCC-2998 colon

Measured: growth

Nc1ccc(-c2ccc(N)c(Br)c2)cc1Br
inactive: SR leukemia 20.7% | RPMI-8226 leukemia 29% | OVCAR-8 ovarian 59.2% | OVCAR-5 ovarian 63% | OVCAR-4 ovarian 75.5% | SK-OV-3 ovarian 64.4% | IGROV1 ovarian 47% | OVCAR-3 ovarian 51.4% | HS 578T breast 79.5% | NCI/ADR-RES ovarian 29.2% | T-47D breast 40.9% | BT-549 breast 34% | SW-620 colon 47% | MCF7 breast 17.9% | HCT-116 colon 23.6% | KM12 colon 37.3%
active: MDA-MB-435 melanoma 1.83%

O=C1/C(=C/c2cn(-c3ccccc3)nc2-c2ccccc2)SC(=S)N1c1ccccc1
inactive: SR leukemia 108% | RPMI-8226 leukemia 107% | OVCAR-8 ovarian 104% | OVCAR-5 ovarian 106% | OVCAR-4 ovarian 103% | SK-OV-3 ovarian 111% | IGROV1 ovarian 94.5% | OVCAR-3 ovarian 109% | HS 578T breast 101% | NCI/ADR-RES ovarian 103% | T-47D breast 99.1% | BT-549 breast 98% | MDA-MB-435 melanoma 98.3% | SW-620 colon 99.8% | MCF7 breast 93.8% | HCT-116 colon 102% | HCC-2998 colon 96.6% | KM12 colon 101%

COc1ccc(CCNC(=O)COc2cc3c(Nc4ccc(F)c(Cl)c4)ncnc3cc2OC)cc1OC
inactive: SR leukemia 82.3% | RPMI-8226 leukemia 90.1% | OVCAR-8 ovarian 103% | OVCAR-5 ovarian 65.4% | OVCAR-4 ovarian 92.4% | SK-OV-3 ovarian 89.8% | IGROV1 ovarian 46.3% | OVCAR-3 ovarian 82.8% | HS 578T breast 92.4% | NCI/ADR-RES ovarian 85.6% | T-47D breast 70% | BT-549 breast 99.5% | MDA-MB-435 melanoma 97.2% | SW-620 colon 101% | MCF7 breast 91.9% | HCT-116 colon 107% | HCC-2998 colon 101% | KM12 colon 96.9%

COc1ccc2nc3cc(Cl)ccc3c(NCCCNCCC(C)O)c2c1 (stereo not given)
active: SR leukemia -37.3% | RPMI-8226 leukemia -19.8% | OVCAR-8 ovarian 0.828% | OVCAR-5 ovarian -18.8% | OVCAR-4 ovarian -28.9% | SK-OV-3 ovarian 3.74% | IGROV1 ovarian -10.7% | OVCAR-3 ovarian -38.2% | HS 578T breast 0.958% | T-47D breast 4.09% | BT-549 breast -1.95% | MDA-MB-435 melanoma -86.3% | SW-620 colon -22.2% | MCF7 breast -0.546% | HCT-116 colon -49.9% | HCC-2998 colon -60.9% | KM12 colon -20%
inactive: NCI/ADR-RES ovarian 43.7%

Clc1ccc2c(c1)N(c1ncnc3ccc(-c4cnc5[nH]ccc5c4)cc13)CC2
active: SR leukemia 1.86% | OVCAR-4 ovarian 0.279% | IGROV1 ovarian -24% | HS 578T breast 1.12% | T-47D breast -15% | MDA-MB-435 melanoma -42.1% | MCF7 breast 6.81%
inactive: RPMI-8226 leukemia 26% | OVCAR-8 ovarian 27.9% | OVCAR-5 ovarian 39.1% | SK-OV-3 ovarian 28.3% | OVCAR-3 ovarian 21.5% | NCI/ADR-RES ovarian 33.3% | BT-549 breast 20.1% | SW-620 colon 24.5% | HCT-116 colon 16.6% | KM12 colon 19.9%

Cn1cc2c(=O)nc3c(-c4nc5ccccc5[nH]4)n[nH]n3c2n1
inactive: SR leukemia 32.2% | RPMI-8226 leukemia 50.6% | OVCAR-8 ovarian 70.9% | OVCAR-5 ovarian 126% | OVCAR-4 ovarian 90.6% | SK-OV-3 ovarian 85.2% | IGROV1 ovarian 91.8% | OVCAR-3 ovarian 73.4% | HS 578T breast 93.5% | NCI/ADR-RES ovarian 95.1% | T-47D breast 67.6% | BT-549 breast 34.7% | MDA-MB-435 melanoma 73.9% | SW-620 colon 97.2% | MCF7 breast 65.7% | HCT-116 colon 80.6% | HCC-2998 colon 84.8% | KM12 colon 73.9%

Cc1ccc(/C=C(\C#N)c2cc3ccccc3[nH]2)cc1
inactive: SR leukemia 16.2% | RPMI-8226 leukemia 60.2% | OVCAR-8 ovarian 63% | OVCAR-5 ovarian 65.2% | OVCAR-4 ovarian 71.6% | SK-OV-3 ovarian 67.1% | IGROV1 ovarian 55.3% | OVCAR-3 ovarian 29.7% | HS 578T breast 61.9% | NCI/ADR-RES ovarian 16.1% | T-47D breast 36.1% | BT-549 breast 56.9% | SW-620 colon 16.4% | MCF7 breast 22.4% | HCT-116 colon 32.5% | HCC-2998 colon 65.9% | KM12 colon 31.7%
active: MDA-MB-435 melanoma -5.1%

Nc1ccc(-c2nc3ccc4[nH]ncc4c3c3c2CCCC3)cc1F
inactive: SR leukemia 10.8% | RPMI-8226 leukemia 27.3% | OVCAR-8 ovarian 32.2% | OVCAR-5 ovarian 56.8% | OVCAR-4 ovarian 50.2% | IGROV1 ovarian 10.9% | OVCAR-3 ovarian 37.3% | HS 578T breast 17.1% | NCI/ADR-RES ovarian 35.6% | T-47D breast 14.6% | BT-549 breast 10% | MDA-MB-435 melanoma 14.2% | SW-620 colon 18.7% | MCF7 breast 29.2% | HCT-116 colon 11.1% | HCC-2998 colon 44.3% | KM12 colon 12.3%
active: SK-OV-3 ovarian -28.3%

COC(=O)c1[nH]nc(OC)c1C1(C(C#N)c2nc3ccccc3s2)CCCc2ccccc21 (stereo not given)
inactive: SR leukemia 99.8% | RPMI-8226 leukemia 94.7% | OVCAR-8 ovarian 100% | OVCAR-5 ovarian 80.3% | OVCAR-4 ovarian 103% | SK-OV-3 ovarian 87% | IGROV1 ovarian 79% | OVCAR-3 ovarian 98.6% | HS 578T breast 99.2% | NCI/ADR-RES ovarian 101% | T-47D breast 84.1% | BT-549 breast 88.2% | MDA-MB-435 melanoma 104% | SW-620 colon 104% | MCF7 breast 84.8% | HCT-116 colon 104% | HCC-2998 colon 102% | KM12 colon 97%

C=C(CNCCc1ccc(O)cc1)[C@@H]1CC[C@]2(CO)CC[C@]3(C)[C@H](CC[C@@H]4[C@@]5(C)CCC(NCCc6ccc(O)cc6)C(C)(C)[C@@H]5CC[C@]43C)[C@@H]12 (stereo not given in full)
active: SR leukemia -58.5% | RPMI-8226 leukemia -51.7% | OVCAR-8 ovarian -78.1% | OVCAR-5 ovarian -86.3% | OVCAR-4 ovarian -81.7% | SK-OV-3 ovarian -97.4% | IGROV1 ovarian -78.4% | OVCAR-3 ovarian -94.2% | HS 578T breast -38.9% | NCI/ADR-RES ovarian -54.5% | T-47D breast -69.1% | BT-549 breast -79.7% | MDA-MB-435 melanoma -89.9% | SW-620 colon -74.1% | MCF7 breast -74.3% | HCT-116 colon -92% | KM12 colon -77.4%

CCOC(=O)c1c(-c2ccc(OC)cc2)c(C#N)c2c(C#N)c(N)nn2c1N
active: SR leukemia 0.886% | OVCAR-3 ovarian 5.29% | MDA-MB-435 melanoma -38.2%
inactive: RPMI-8226 leukemia 13.8% | OVCAR-8 ovarian 43.9% | OVCAR-5 ovarian 70.1% | OVCAR-4 ovarian 68.1% | SK-OV-3 ovarian 45.8% | IGROV1 ovarian 24.6% | HS 578T breast 27.7% | NCI/ADR-RES ovarian 17.8% | T-47D breast 12% | BT-549 breast 37% | SW-620 colon 26.9% | MCF7 breast 13.2% | HCT-116 colon 16% | HCC-2998 colon 62.9% | KM12 colon 23.6%

O=C1/C(=C/c2ccccc2)CN(C(=O)C(Cl)Cl)C/C1=C\c1ccccc1
active: SR leukemia -4.98% | RPMI-8226 leukemia -25.6% | IGROV1 ovarian -25.1% | OVCAR-3 ovarian -52.7% | HS 578T breast 4.17% | BT-549 breast -5.59% | MDA-MB-435 melanoma -50.2% | SW-620 colon -49% | MCF7 breast -39% | HCT-116 colon -70.7% | KM12 colon -61.8%
inactive: OVCAR-8 ovarian 10.7% | OVCAR-5 ovarian 31.7% | OVCAR-4 ovarian 29.7% | SK-OV-3 ovarian 90.2% | NCI/ADR-RES ovarian 13.5% | T-47D breast 17.2%

[2H]C([2H])([2H])Oc1cccc(/C=C/C(=O)/C=C(/C=C/c2cccc(OC([2H])([2H])[2H])c2OC([2H])([2H])[2H])OB(F)F)c1OC([2H])([2H])[2H]
inactive: SR leukemia 23.3% | RPMI-8226 leukemia 46% | OVCAR-8 ovarian 20.6% | OVCAR-5 ovarian 106% | OVCAR-4 ovarian 71.5% | SK-OV-3 ovarian 105% | IGROV1 ovarian 73.3% | OVCAR-3 ovarian 39.2% | HS 578T breast 91.9% | NCI/ADR-RES ovarian 50.6% | T-47D breast 50.6% | BT-549 breast 86.2% | MDA-MB-435 melanoma 57% | SW-620 colon 46.7% | MCF7 breast 26.2% | HCT-116 colon 41.5% | KM12 colon 92.2%

Clc1cccc(Nc2ncnc3ccc(-c4cncc(-n5cnnn5)c4)cc23)c1
active: SK-OV-3 ovarian -4.88%
inactive: SR leukemia 71.2% | RPMI-8226 leukemia 35.5% | OVCAR-8 ovarian 75.1% | OVCAR-5 ovarian 65.2% | OVCAR-4 ovarian 90.2% | IGROV1 ovarian 26.1% | OVCAR-3 ovarian 66.1% | HS 578T breast 67.2% | NCI/ADR-RES ovarian 76.4% | T-47D breast 44.8% | BT-549 breast 44.9% | MDA-MB-435 melanoma 89.8% | SW-620 colon 96.8% | MCF7 breast 67.7% | HCT-116 colon 38.1% | HCC-2998 colon 93.6% | KM12 colon 91.4%

Nc1ncc(-c2ccc3ncnc(N4CCc5ccc(Cl)cc54)c3c2)cc1C(F)(F)F
inactive: OVCAR-8 ovarian 25.2% | OVCAR-5 ovarian 12.2% | OVCAR-3 ovarian 10.8% | NCI/ADR-RES ovarian 20.3% | T-47D breast 12% | MDA-MB-435 melanoma 13.7% | SW-620 colon 34.8% | HCT-116 colon 23.3% | HCC-2998 colon 22.3% | KM12 colon 13.4%
active: SR leukemia -5.75% | RPMI-8226 leukemia -3.24% | OVCAR-4 ovarian 8.43% | SK-OV-3 ovarian 6.83% | IGROV1 ovarian -53.3% | HS 578T breast -14.3% | BT-549 breast -2.6% | MCF7 breast 7.34%
